Results: PubChem BioAssay (NCI)
This is part of a sample that, as a whole, favours compounds with a hit. Of some 79,000 tested, about 15% had one in any assay. Values without a mark were called inactive. Calls of active or inactive are those of the source. Rule as the data show it: active = growth inhibition above about 70%; inactive = the rest.

Columns and labels:
[1] = NCI Yeast Anticancer Drug Screen. Data for the rad50 strain (AID 155);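 also: 0% = growth of vehicle-only cultures of the same strain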; conditions: S. cerevisiae rad50 strain growth inhibition; at 50.0 µM; hits give high values
Method in brief: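 Compounds were tested on a yeast strain with an engineered DNA damage repair alteration; the reported value is growth inhibition normalised to vehicle treatment.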

[2] = NCI Yeast Anticancer Drug Screen. Data for the mec2-1 strain (AID 157); conditions: S. cerevisiae mec2-1 strain, at 50.0 µM, hits give high values
Method in brief: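 Strain: mec2-1 (DNA repair/cell cycle alteration). Compound exposure, then growth measured; inhibition expressed relative to vehicle.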

[3] = NCI Yeast Anticancer Drug Screen. Data for the sgs1 mgt1 strain (AID 161);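 also: 0% = growth of cultures given vehicle only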; conditions: S. cerevisiae sgs1 mgt1 strain, at 50.0 µM, hits give high values
Method in brief: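 Inhibition of yeast growth, normalised to vehicle-treated controls, is reported for a strain bearing genetic alterations in DNA damage repair.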

[4] = NCI Yeast Anticancer Drug Screen. Data for the cln2 rad14 strain (AID 165);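 also: 0% = growth equal to vehicle treated cultures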; conditions: S. cerevisiae cln2 rad14 strain, at 50.0 µM, hits give high values
Method in brief: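 Compounds are applied to the cln2 rad14 yeast strain, and growth is then compared with that of vehicle-treated cultures to give inhibition.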

[5] = NCI Yeast Anticancer Drug Screen. Data for the bub3 strain (AID 167); conditions: S. cerevisiae bub3 mutant strain, at 50.0 µM, hits give high values
Method in brief: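 Growth of a checkpoint-deficient yeast mutant is measured after compound exposure. Values represent inhibition relative to vehicle.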

[6] = NCI Yeast Anticancer Drug Screen. Data for the mlh1 rad18 strain (AID 175); conditions: S. cerevisiae mlh1 rad18 strain growth inhibition; at 50.0 µM; hits give high values
Method in brief: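 Read-out is yeast growth inhibition, calculated against vehicle-only controls. The compound was applied to a strain engineered with DNA damage repair alterations.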

Compound	growth inhibition [1]	growth inhibition [2]	growth inhibition [3]	growth inhibition [4]	growth inhibition [5]	growth inhibition [6]
NC(=O)c1n[nH]c(C2OC(CO)C(O)C2O)n1 (configuration not stated)	-1.5%	-6.8%	0.9%	-15.7%	5.75%	-7.5%
CCN1C(=O)C(N=[N+]=[N-])(c2ccccc2)C(=O)c2ccccc21 (configuration not stated)	10.5%	-8.5%	-16.7%	6.6%	2.45%	0.65%
CC(=O)CC(=O)ON(C)C(C)=O	-8.85%	19.2%	-15.8%	8.45%	-14.3%	-11.6%
CC(C)(C)NO	7.3%	-0.85%	7.65%	3.4%	13.6%	-3.8%
CCC(C)C(NCc1ccccc1)C(=O)O (configuration not stated)	-8.75%	7.5%	26.9%	-13.2%	-18.4%	-8.25%
COc1cc(-c2c(C#N)c(OC)[nH]c(=O)c2C#N)cc(OC)c1OC	3.85%	13.3%	7.55%	13.4%	1.85%	-0.45%
NC1CC(=O)c2sccc21 (configuration not stated)	9.8%	2.15%	16.8%	9.2%	17.8%	1.25%
C1CCN(CCC2CCCCN2)CC1 (configuration not stated)	-23.4%	-32.4%	-41.6%	-33.2%	-37.8%	-28%
CCN(CC)CCCC(C)Nc1nccc(/C=C/c2ccc(Cl)cc2)n1 (configuration not stated)	9.9%	16.3%	28.9%	-1.1%	14%	41.7%
C(=C\C(SCc1ccccc1)SCc1ccccc1)/c1ccccc1	-43%	-60%	-27.8%	3.55%	-7.2%	-35.6%
CC(=O)CC(=NCC(O)CN=C(CC(C)=O)c1ccccc1)c1ccccc1.[Cu] (configuration not stated)	10.4%	8.55%	5.9%	-18.7%	-11.3%	25.4%
CN(C)CCC(N)(P(=O)([O-])[O-])P(=O)([O-])[O-].N.N.[Pt+2]	-24.5%	2.2%	3.15%	12.9%	12.3%	3.95%
COc1ccc2c(c1)CCN1CCc3ccccc3CC21 (configuration not stated)	30.6%	43.4%	58.5%	45.9%	53.4%	42.6%
CCn1nnc2c(C(N)=O)ncn2c1=O	0.6%	-38.7%	-44.1%	14.1%	-14.8%	-16.6%
Cn1c(=O)c2nc3sc4c(n3c2n(C)c1=O)C(=O)c1ccccc1C4=O	-17%	21.4%	11.2%	-11.2%	-11%	25.4%
CCSC(=S)S(=O)(=O)c1ccc(C)cc1	90.4% (active)	93.1% (active)	89.5% (active)	90.5% (active)	84.2% (active)	92.3% (active)
CCOC(=O)C(C)(/C=N/NS(=O)(=O)c1ccc(C)cc1)c1ccccc1 (configuration not stated)	5.2%	10.7%	9.15%	5.7%	15.9%	14.3%
CNc1ccn(C2OC(CO)C(O)C2SC(C)(C)C)c(=O)n1 (configuration not stated)	6.15%	0.25%	13.7%	9.1%	0.45%	28.6%
CN1C(=O)c2ccccc2N(C)C(=O)c2ccccc21	0.9%	-15.1%	11.3%	-2.45%	4.85%	12%
CCOC(=O)N(C)N=NCCCl	15.2%	2.2%	-5.05%	-26.9%	8.2%	-4.9%
CC(C)c1ccc(/C=C2\CCC/C(=C\c3ccc(C(C)C)cc3)C2=O)cc1	-6.7%	-17.1%	9.5%	-12.2%	-20.4%	-3.5%

Compound	growth inhibition [1]	growth inhibition [2]	growth inhibition [3]	growth inhibition [4]	growth inhibition [5]	growth inhibition [6]
O=C(NNC(=O)c1ccc2ccccc2c1)c1ccc(Cl)c(Cl)c1	-13.3%	-23.3%	-2.65%	17.1%	-5.25%	-14.1%
CC(NNC(=O)c1ccncc1)c1ccc(Cl)cc1Cl (configuration not stated)	-19.9%	9.15%	-21.6%	22.6%	13.8%	-16.1%
COc1ccccc1NC(=O)NC1CCCCC1	-2.8%	-4.65%	-8.2%	-88%	5.5%	-15.2%
NCCNC(=O)Cc1cccc2ccccc12	-21.1%	-48%	-5.15%	3.6%	-36.5%	-3.05%
CC1(C)N=C(/C(Cl)=[N+](/[O-])C(=O)c2ccc(F)cc2)C(C)(C)N1O	-15.5%	-35.3%	-27.2%	16.7%	-25.8%	-25.9%
O=C1OC(c2ccc([N+](=O)[O-])cc2)=N/C1=C\c1cc(Br)ccc1O	52.8%	28.5%	49.7%	64.3%	50.4%	35%
Cc1cc2c(cc1C)C(O)CCC(=O)N2 (configuration not stated)	5.55%	3.7%	11.7%	6.85%	16%	-0.05%
OCCn1nnc2ccccc21	-0.55%	-2%	-4.35%	5.35%	1.7%	-3.7%
CC(=O)NC(=O)C(C(C)=O)c1ccccc1 (configuration not stated)	-5.8%	-0.25%	-7.35%	12.8%	-7.75%	-10.9%
Cn1c(=O)c2[nH]c(C3CCCCCC3)nc2n(C)c1=O	13.6%	-9.7%	-9.4%	-4.1%	7.25%	-1.8%
CCCCCCCC[C@]1(O)C[C@H]2[C@@H]3CCc4cc(OC)ccc4[C@H]3CC[C@]2(C)[C@H]1O	-3.45%	-10.7%	-1.15%	7.1%	-11.2%	0.5%
Cc1cc(NCCN(C(C)C)C(C)C)nc(Nc2nc3ccc(Cl)cc3[nH]2)n1	-13%	-16.5%	-10.2%	-45.2%	1.95%	-44.5%
Cc1cc(S(=O)(=O)Nc2n[nH]c(N)n2)c(Cl)cc1Cl	-52%	1.55%	-56%	-51%	9.4%	-48.5%
CC1=CC(=O)CC(C)(C)C1(O)/C=C/C(C)=C/C(=O)O (configuration not stated)	-11.6%	-28.5%	-56%	-37%	-41.7%	5.1%
COC(=O)CC(NC(=O)CNC(=O)OCc1ccccc1)C(=O)NCC(=O)Oc1ccc([N+](=O)[O-])cc1 (configuration not stated)	21%	2%	18.8%	15.1%	-0.65%	12%
Cc1ccc(C)c(NC(=O)OC/C=C/c2ccccc2)c1	-1.2%	29.2%	19.9%	-10.9%	26.7%	41.2%
CCC(CC)(CO)CO	8.75%	-5.75%	-4.3%	16.1%	-0.55%	-1.55%
O=S(=O)(SC1=NCCN1)c1cccc2ccccc12	3%	3.5%	20.1%	30%	-3%	8.45%
CCCC(=O)c1ccc2c(ccc(=O)n2C)c1	12.2%	-8.75%	-5.2%	38.1%	28.8%	15.9%
COC(=O)/C=C(\C(=O)OC)C(C(=O)c1ccccc1)=P(c1ccccc1)(c1ccccc1)c1ccccc1	-9.95%	8.7%	-4.2%	-26.5%	3.55%	1.15%
O=[N+]([O-])c1ccc(S(=O)(=O)Nc2c([N+](=O)[O-])cc([N+](=O)[O-])c3ccccc23)cc1	36.6%	-3.9%	21.4%	12.7%	2.7%	18.4%
